Screening data: PubChem BioAssay, National Center for Advancing Translational Sciences (NCATS)
Most compounds without a hit are left out; they make up all but 21% or so of the library.
Pf growth 96h: inhibits malaria parasite growth, 96 h. P. falciparum luciferase reporter growth, 96 h. Potency, µM (top dose mostly 28.7 µM), without a hit: top-dose activity change, negative = inhibition, actives largely listed as inhibitors. 320,000 tested, 6.9% active. AID 504834; further: potency means the concentration at half of the fitted maximal effect; on the % scale 0 is the no-effect control and ±100 the full control effect
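Luminescence readout: decreased luciferase signal marks inhibited growth of reporter-expressing P. falciparum in infected red cells (2% hematocrit, 0.05% parasitemia final), exposed to compound two generations (96 h, 37 C, 5% CO2).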
Pf growth 48h: inhibits P. falciparum growth in the first generation, 48 h | 310,000 tested, 5.9% active | P. falciparum luciferase growth in erythrocytes, 48 h | AID 504832 | Potency, µM (highest dose often 28.7 µM), inactives show at the top dose activity change, negative = inhibition, actives largely listed as inhibitors; further: potency means the concentration at half of the fitted maximal effect; on the % scale 0 is the no-effect control and ±100 the full control effect
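Firefly luciferase activity from engineered P. falciparum reports growth; inhibitors lower the luminescent signal. Cultures contained 2% hematocrit erythrocytes at 0.1% final parasitemia.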
Shiga toxin inh: blocks Shiga toxin action in Vero cells. Vero cells, Shiga toxin protein synthesis inhibition reporter. 290,000 tested, 9.2% active. inhibition, % at 38.7 µM; in the data active means inhibition mostly above about 28%, no sharp cut-off; inactive means mostly below about 43%; further: 0% is about no effect
Cycloheximide cs: counter-screen for Shiga toxin inhibitors: cycloheximide protein synthesis inhibition | cell reporter, cycloheximide protein synthesis inhibition counterscreen | max response, % | 300,000 tested, 12% active | AID 2314; in the data active means max response mostly above about 13%, no sharp cut-off; inactive means mostly below about 14%; further: read at 38.3 µM for the half of the compounds with a filed dose; 0% is about no effect
* = called active by the depositor; i = inactive; ? = inconclusive; / = no result given; + = active, no number; [ ] = dose if it differs, or a comment. Unless noted, the call rests on the fitted dose curve; in most records, active means well fitted inhibition curve with a large enough effect; inconclusive means small, poorly fitted or top-dose-only effect, or another doubt; inactive means no such curve, though single readings can be large or run the other way.

SMILES	Pf growth 96h	Pf growth 48h	Shiga toxin inh	Cycloheximide cs
CC(=O)c1cccc(NC(=S)NCCCCc2ccccc2)c1	9.3µM*	-22%	-12	-2
O=C(O)CCC(=O)N1CC=C(c2ccccc2)CC1	?	/	79*	50*
CCOC(Cn1ccc(=O)[nH]c1=O)OCC	15%	2%	-1	-2
COc1cccc(-c2nnc(N)o2)c1	131%	47%	26	10*
COc1ccc(-c2noc(-c3cccc(Cl)c3)n2)cc1OC	-5%	76%	11	2
Cn1c(C(=O)NCC2CCCO2)cc2c(=O)n(C)c3ccccc3c21 (stereo not drawn)	?	13%	11	-3
CCOC(=O)C1=C(C)Nc2[nH]c(=O)[nH]c(=O)c2C1c1cccs1 (stereo not drawn)	0%	20%	-12	-7
O=C(Nc1ccc(N2CCOCC2)cc1)C1=NN(c2ccccc2)C(=O)CC1	19%	-12%	/	/
COc1ccc([N+](=O)[O-])cc1NC(=O)COC(=O)c1ccc(O)cc1	0%	39%	-1	-2
Cc1ncc(CO)c(/C=N/NC(=O)c2ccc(Br)cc2)c1O	?	?	-6	1
COc1cc2c3nnc(-c4ccc(F)cc4)c-3cn(Cc3cccc(C)c3)c2cc1OC	0.47µM*	0.59µM*	-10	-3
COc1ccccc1C(=O)Nc1ccc(OCC(=O)N2CCCCC2C)cc1 (stereo not drawn)	?	-13%	/	/
O=C(NN1CC(C(=O)OCc2ccccc2F)CC1=O)c1ccccc1 (stereo not drawn)	-20%	16%	-3	19
Cc1[nH]c2ccc3ccccc3c2c(=O)c1C/C=C/Cl	15µM*	-36%	4	9
Cc1ccc(NCCc2ccc(C)nc2)cc1	149%	/	-11	12
CCSc1nc2ccccc2n1CCOc1ccccc1	?	?	48*	21*
COc1ccc(NC(=O)/C(Cl)=C(/Cl)S(=O)(=O)Cc2ccccc2)cn1	-13%	/	101*	46*
COc1cccc(CNC(=O)c2ccc(NC(=O)C3CCCO3)cc2)c1 (stereo not drawn)	74%	16%	-5	1
COc1ccccc1CN1CCNC(=O)C1CC(=O)NCC1CCOCC1 (stereo not drawn)	9.3µM*	-1%	-7	5
CC(=O)OC(COc1ccccc1)Cn1cnc2cc(C)c(C)cc21 (stereo not drawn)	-5%	?	15	-1
C=CCSC1=NNC(c2ccc(C(C)(C)C)cc2)=NN1	20%	26%	79*	32*
COc1ccc(C(=O)NC(=S)NCc2ccco2)cc1Br	?	?	9	9
Cn1c(C=O)c(C#Cc2ccccc2)c2ccccc21	?	12µM*	/	/
CCN(CC(=O)NC1CCS(=O)(=O)C1)C(=O)c1cc(OC)c(OC)c(OC)c1 (stereo not drawn)	-4%	-14%	/	/
Clc1ccccc1C(c1ccccc1)(c1ccccc1)n1ccnc1	1.4µM*	0.64µM*	-23	-3
SMILES	Pf growth 96h	Pf growth 48h	Shiga toxin inh	Cycloheximide cs
CCOC(=O)C1CCN(S(=O)(=O)c2ccc(OC)c(C(=O)N3CCCCCC3)c2)CC1	-5%	-4%	-2	-2
CCN1C(=O)[C@H]2[C@@H](c3ccc(-c4ccc(C(C)=O)cc4)cc3)N[C@@](Cc3ccccc3)(C(=O)OC)[C@H]2C1=O	10µM*	13µM*	/	/
Cn1cccc1C(=O)C(=O)Nc1ccc(Cl)cc1	111%	487%	81*	52*
c1ccc(-c2noc(-c3cccc4ccccc34)n2)nc1	14%	275%	41*	43*
Cc1ccc(-n2nc3c(N4CCC(C(=O)N5CCCCCC5)CC4)nnc(C)c3c2C)cc1	12µM*	?	18	-4
Cc1nn(Cc2ccc(F)cc2)c2sc(C(=O)Nc3ccc(N4CCOCC4)cc3N3CCOCC3)cc12	15µM*	12µM*	-4	1
O=C(CCC1CCCCC1)NCCN1C2=NC[C@@H](Cc3ccccc3)N2C[C@H]1Cc1ccc(O)cc1	2.3µM*	?	-7	-1
Cc1c(Cl)c(C(=O)N2CCCc3ccccc32)nn1C	-1%	?	47*	16
COC(=O)c1cccc(Cn2cc([N+](=O)[O-])cn2)c1	3.7µM*	-11%	-9	2
COc1ccc(NC(=O)CC2CC3CCC2C3)cn1 (stereo not drawn)	28%	24%	60	20*
CCOc1ccc(-c2c(C#N)c(N)nc3sc(C(=O)c4ccccc4)c(N)c23)cc1	?	-7%	-4	-7
Cc1cc(C)n(-c2ncc(C#N)cn2)n1	36%	15%	-5	2
CNC(=O)c1cc2c(-c3ccccc3)nn(C)c2s1	-20%	-18%[0.00184 µM]	17	-2
CCC(NC(=O)C(C)NC)C(=O)N1CCCC1C(=O)NC1CCCc2ccccc21 (stereo not drawn)	?	33%	/	/
CCc1cccc(C)c1NC(=O)C1CCN(C(=O)c2ccc([N+](=O)[O-])cc2)CC1	0%	-1%	-10	-3
Cn1c(=O)c(=O)n(C)c2cc(S(=O)(=O)CCC(=O)Nc3c(F)c(F)c(F)c(F)c3F)ccc21	?	12%	-6	-7
CC(=O)C1=C(C)Nc2ncnn2C1c1cccc(OCc2ccccc2)c1 (stereo not drawn)	0%	10µM*	-6	-3
Cc1cccc(SCC(=O)Nc2ccccc2[N+](=O)[O-])c1	11%	31%	38	16*
CC(=O)N1N=C(c2c(O)n(C)c(=O)n(C)c2=O)CC1c1ccccc1 (stereo not drawn)	2.6µM*	3.7µM*	-2	-3
COc1ccc(Oc2nc(-c3cccnc3)nc3ccccc23)cc1	?	?	-2	1
COc1ccccc1-c1csc(N2CCC(C(N)=O)CC2)n1	?	12µM*	/	/
O=c1oc2ccccc2nc1/C=C(\O)c1ccccc1	4%	-21%	104*	63*
COc1ccc(S(=O)(=O)Nc2ncccc2C)c2ccccc12	27%	22%	/	-1
CN(C)CCN(Cc1cc2cc3c(cc2nc1Cl)OCO3)C(=O)c1ccco1	22%	10%	-3	-2
